Screening data deposited in PubChem BioAssay by Sanford-Burnham Center for Chemical Genomics.
CYP2C9 act – CYP2C9 (human) activation | activation factor at 5 µM | AID 1024 | P11712 | actives 1.4% (n = 96,000) | recombinant CYP2C9, luciferin-H conversion, luminescence; hits give high values; factor 1 = untreated enzyme, 0 = blocked;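 active = activation factor of 2 or more for CYP2C9 at a 5 µM dose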
CYP2C19 inhib – inhibitors of human CYP2C19 | inhibition, % at 5 µM | actives 21% (n = 96,000) | P33261 | CYP2C19 Supersomes, luciferin-H EGE luminescence, 30 min;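 active = CYP2C19 inhibition above a set limit at 5 µM in the primary screen, cut at about 50% in these data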
Target sequence (P33261 whole entry, looked up): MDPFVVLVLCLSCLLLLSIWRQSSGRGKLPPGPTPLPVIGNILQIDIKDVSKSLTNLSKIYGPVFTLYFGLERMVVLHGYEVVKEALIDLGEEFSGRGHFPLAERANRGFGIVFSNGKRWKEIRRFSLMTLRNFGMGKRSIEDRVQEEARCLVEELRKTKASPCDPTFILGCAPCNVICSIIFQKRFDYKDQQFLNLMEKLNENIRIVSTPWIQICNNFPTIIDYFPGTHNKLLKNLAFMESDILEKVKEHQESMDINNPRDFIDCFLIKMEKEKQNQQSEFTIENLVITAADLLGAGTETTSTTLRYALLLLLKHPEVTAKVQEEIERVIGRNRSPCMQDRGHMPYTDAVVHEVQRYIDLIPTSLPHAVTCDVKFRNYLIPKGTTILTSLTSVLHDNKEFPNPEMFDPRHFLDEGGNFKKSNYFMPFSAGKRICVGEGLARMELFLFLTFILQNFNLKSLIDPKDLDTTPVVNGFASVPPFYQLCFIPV
CD11b adhes enh – enhancers of human CD11b/CD18 binding to fibrinogen. AID 1499. P05107+P11215. K562 CD11b/CD18 adhesion to fibrinogen, ATPlite luminescence. actives 0.07% (n = 93,000). activation, % at 10 µM;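 active = 10 µM primary screen giving 50% or more activity, confirmed by 40% or more on retest at that dose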
Mac1 fbg inh – blocks human CD11b/CD18 adhesion to fibrinogen. K562 CD11b/CD18 adhesion to fibrinogen, ATPlite luminescence; Mn2+ added to activate the integrin. inhibition, % at 10 µM. actives 0.54% (n = 93,000). AID 1497;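 active = primary inhibition of 50% or more at 10 µM, then 40% or more on retest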
CYP2C19 activ – activators of human cytochrome P450 2C19. P33261. recombinant CYP2C19, luciferin-H EGE luminescence; hits give high values; 0 = fully inhibited enzyme, 1 = untreated enzyme. AID 1025. activation factor at 5 µM. 96,000 tested, under 10 active;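 active = activation factor of at least 2 at 5 µM in the primary screen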
CYP2C9 inhib – blocks human cytochrome P450 2C9. P11712. CYP2C9 Supersomes, luciferin-H conversion, luminescence. inhibition, % at 5 µM. actives 20% (n = 96,000). AID 777;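 active = blocking of liver enzyme CYP2C9 beyond about 50% at 5 µM, limit read from the data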
A number is an active result; 0 = inactive; - = no result shown. In the library only some 28% were active in any assay of this set; here they are far more common.

SMILES	CYP2C9 act	CYP2C19 inhib	CD11b adhes enh	Mac1 fbg inh	CYP2C19 activ	CYP2C9 inhib
CCc1cccc(CC)c1NC(=O)COC(=O)c1ccc(F)c(S(=O)(=O)N(CC)CC)c1	-	-	0	0	-	-
O=C(CN(C1CCCCC1)S(=O)(=O)c1ccc(F)cc1)NCCCO	0	0	0	0	0	0
O=C(NCCc1csc(-c2cccnc2)n1)c1ccccc1	0	82.4	0	0	0	64.9
CCN(CC)C(=O)CSc1ncnc2c1cnn2Cc1ccccc1	0	0	0	0	0	0
Cc1cc(C(=O)N2CCN(S(C)(=O)=O)CC2)cs1	0	55.8	0	0	0	0
OCCNc1nc2ccc(Cl)cc2[nH]1	0	0	0	0	0	0
CCOC(=O)C(O)(CCC(O)(C(=O)OCC)C(=O)OCC)C(=O)OCC	0	0	0	0	0	0
Cc1cc(NC(=O)C2CCC2)n(-c2ccccn2)n1	3	0	0	0	0	0
CN(c1nc2c(c(=O)n(C)c(=O)n2C)n1CC(=O)c1ccccc1)C1CCCCC1	0	0	0	0	0	65.8
Cc1ccc(C(=O)Nc2ccccc2SCC2CSc3nc4ccccc4c(=O)n32)cc1 (stereo not drawn)	0	0	-	-	0	0
CN(CCNC(=O)CN1CCN(Cc2ccccc2Cl)C1=O)Cc1ccccc1	0	0	0	0	0	0
COC(=O)c1ccccc1NC(=O)c1ccc(COc2cccc3ccccc23)o1	0	0	0	0	0	58
CCOc1ccc(-c2nnn(CC(=O)Nc3cc(OC)cc(OC)c3)n2)cc1OCC	0	0	0	0	0	0
Cc1nn(C(C)C(=O)O)c2ccccc12 (stereo not drawn)	0	0	0	0	0	0
O=C(NCC1CCCC(CNC(=O)N2CCc3ccccc32)C1)N1CCc2ccccc21 (stereo not drawn)	0	86.4	0	0	0	98.6
O=C(CC1N=C2c3ccccc3N=C(SCc3ccc(F)cc3)N2C1=O)NCc1ccco1 (stereo not drawn)	0	0	0	0	0	0
COc1ccc2c(c1)CCc1c(C(=O)N3CCCc4ccccc43)noc1-2	0	90.1	0	0	0	75.0
CC1=C(C(=O)OC(C)C)C(c2c(O)ccc3ccccc23)NC(=O)N1 (stereo not drawn)	0	86.4	0	0	0	0
CCOC(=O)C1=C(CC)OC(N)=C(C#N)C1c1cc(OC)ccc1OC (stereo not drawn)	0	82	0	0	0	98
S=C1NC(c2ccccc2)N2C(=S)NC(c3ccccc3)N12 (stereo not drawn)	0	93.6	0	0	0	77.6
Cc1cc2c(s1)CCCCC(=O)N2	0	0	-	-	0	0
CCOC(=O)c1c(NC(=O)CSc2nc3ccccc3s2)sc(C(C)=O)c1C	0	0	0	0	0	78
COc1c2occc2c(OC)c2c(=O)cc(C(F)(F)F)oc12	0	0	0	0	0	0
O=C(NCc1ccc2c(c1)OCO2)C1CCN(S(=O)(=O)c2cccs2)CC1	0	0	0	0	0	0
O=C(N1CCN(Cc2ccccc2)CC1)C12CC3CC(CC(C3)C1)C2	0	99	0	0	0	72
SMILES	CYP2C9 act	CYP2C19 inhib	CD11b adhes enh	Mac1 fbg inh	CYP2C19 activ	CYP2C9 inhib
Cc1cc(C)c2c(c1)-c1cc(C)nn1C(c1ccc3c(c1)OCO3)N2 (stereo not drawn)	0	0	0	0	0	0
O=C(CN(C1CCCCC1)S(=O)(=O)c1ccc(F)cc1)NCc1ccncc1	0	86	0	0	0	83
Cn1c(CNc2ccccc2)cc(=O)n(C)c1=O	0	0	0	0	0	0
Cc1ccc(-c2cc(-c3ccccc3Cl)[nH]n2)c(O)c1	0	0	0	0	0	0
CCCn1cc(S(=O)(=O)CC(=O)Nc2ccc(OCC)cc2)c2ccccc21	0	0	0	0	0	0
COc1ccc(S(=O)(=O)Nc2ccc(S(=O)(=O)Nc3nc(C)cc(C)n3)cc2)cc1OC	0	0	0	0	0	0
Cc1cc([N+](=O)[O-])c2[nH]c(C(=O)N/N=C/c3ccccc3C(=O)O)c(-c3ccccc3)c2c1	0	0	-	-	0	0
COC(=O)c1ccc(CSc2nc3ccccc3c(=O)n2CC(C)C)o1	0	0	0	0	0	57
Clc1ccc(-c2noc(CN3CCCC3)n2)cc1	0	55	0	0	0	0
CCOc1ccc(OCC)c(-c2c(=O)n(OCc3ccc(C(C)(C)C)cc3)c3ccccc3[n+]2[O-])c1	0	88	-	-	0	52
CCOc1ccc(-c2csc(Cn3c(CN4CCN(C)CC4)nc4ccccc4c3=O)n2)cc1	-	-	0	0	-	-
CSc1nc(N2CCOCC2)c2c3c(sc2n1)CCCC3	0	0	0	0	0	0
COc1cccc(NS(=O)(=O)c2ccc(Br)s2)c1	0	100	0	0	0	84
Cc1ccccc1Oc1ncnc2sccc12	0	0	-	-	0	0
CCCCCCN=CC1=C(O)C(C(=O)OC)C(C)(C)CC1=O (stereo not drawn)	0	0	0	0	0	0
CCOC(=O)C1CCN(C(=O)CCn2c(=O)[nH]c3ccsc3c2=O)CC1	0	0	0	0	0	0
CC(C)CCNC(=O)NC(=O)COc1ccccc1C#N	0	75	0	0	0	0
O=C(COC(=O)c1cc([N+](=O)[O-])ccc1NCc1ccccc1Cl)NCC(F)(F)F	-	-	0	0	-	-
Cc1cc(C)n(-c2nc(NC(C)(C)C)nc(NC(C)(C)C)n2)n1	0	0	0	0	0	0
CN(C)S(=O)(=O)c1cccc(-c2nn(-c3ccccc3)cc2/C=C(\C#N)c2nc3ccccc3[nH]2)c1	-	-	0	0	-	-
Cc1ccc(/C=C(/C#N)c2nc(CCN3C(=O)c4ccccc4C3=O)cs2)cc1	0	53	-	-	0	51
CCc1c(C)nc(SCC(=O)CC(=O)OC(C)C)c(C#N)c1C	0	77	0	0	0	0
Cc1c(F)cccc1NC(=O)CSCC(=O)Nc1ccccc1	0	56	0	0	0	56
O=C1c2ccccc2C(=O)N1CCCCN(C(=O)c1ccco1)c1ccc(Cl)cc1	0	57	0	0	0	82
CCCn1nc(NC(=O)C2CCCO2)c2cc3cc(C)ccc3nc21 (stereo not drawn)	0	0	0	0	0	0
SMILES	CYP2C9 act	CYP2C19 inhib	CD11b adhes enh	Mac1 fbg inh	CYP2C19 activ	CYP2C9 inhib
COC(=O)CC1=C(C(=O)OC)C(c2ccncc2)C(C#N)=C(N)O1 (stereo not drawn)	0	80	0	0	0	80
Cc1cccc2sc(NC(=O)CCNS(=O)(=O)c3cccc4nonc34)nc12	0	72	0	0	0	58
CCC1CCCCN1C(=O)C1CC(c2cc(Cl)c(OC)cc2OC)=NO1 (stereo not drawn)	0	71.6	0	0	0	0
c1coc(C2Nc3cccc4cccc(c34)N2)c1	0	59.3	0	0	0	54.0
CCc1ccc(NC(=O)CSc2nnc(-c3ccccn3)n2C)cc1	0	67	0	0	0	72
O=C(NC1(C(F)(F)F)NC(=O)N(C2CCCCC2)C1=O)c1cccs1 (stereo not drawn)	0	0	-	-	0	0
